# According to PubChem BioAssay (NCATS):
# Records with an inconclusive call do not appear. Values without a mark were called inactive. Active and inactive are the calls of the source. Calls follow the shape of the dose curve; as a rule, active = well fitted inhibition curve with a large enough effect; inconclusive = small, poorly fitted or top-dose-only effect; inactive = flat fitted curve, though single readings scatter.
# Legend:
# [1] = Drug repurposing screens with cells derived from glioblastoma tumor samples (AID 1345199); conditions: GBM patient neurospheres viability, ATP luminescence, 48 h; also: nearly all actives have a fitted effect of over 40% in size
# How it was run: (§1)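 Four patient lines of CD133+ GBM neurospheres were screened at several concentrations; hits were retested in those lines plus three slower-growing GBM lines, using 48-hour treatment and ATP-based viability.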
# [2] = test system: astro; assay: as above; conditions: viability, ATP luminescence, 48 h; series mostly up to 45.9 µM
# How it was run: as §1
# [3] = at 45.9 µM (top of the series), tumour line B
# [4] = at 45.9 µM (top of the series), tumour line D
# [5] = at 46.1 µM (top of the series), tumour line C
# % is scaled to controls: 0 for no effect and ±100 for the full control effect; potency is read from the fitted curve at half-maximal effect.
smiles,measurement,setting,value
Cc1ccccc1-n1c(CF)nc2ccc(N)cc2c1=O,"activity, negative = cell killing",[1]; [3],-13.6%
same,"activity, negative = cell killing",[1]; [4],0.0058%
same,"activity, negative = cell killing",[1]; [5],-23.5%
same,Potency,[2],inactive
C=CCC1(C(C)CCC)C(=O)N=C(S)NC1=O (stereo not drawn),"activity, negative = cell killing",[1]; [3],-7.88%
same,"activity, negative = cell killing",[1]; [4],-15.2%
same,"activity, negative = cell killing",[1]; [5],-10.6%
same,Potency,[2],inactive
C=CCN=C=S,"activity, negative = cell killing",[1]; [3],-6.51%
same,"activity, negative = cell killing",[1]; [4],-10.4%
same,"activity, negative = cell killing",[1]; [5],6.26%
same,Potency,[2],inactive
CCC/C=C/C=C/C(=O)O[C@H]1/C(=C/C(=O)OC)C[C@H]2C[C@H]([C@@H](C)O)OC(=O)C[C@H](O)C[C@@H]3C[C@H](OC(C)=O)C(C)(C)[C@](O)(C[C@@H]4C/C(=C/C(=O)OC)C[C@H](/C=C/C(C)(C)[C@]1(O)O2)O4)O3,"activity, negative = cell killing",[1]; [3],-7.48%
same,"activity, negative = cell killing",[1]; [4],-24.1%
same,Potency,[2],inactive
O=[N+]([O-])C(Br)(CO)CO,"activity, negative = cell killing",[1]; [5],-7.96%
same,Potency,[1]; tumour line A,35.5 µM (active)
same,Potency,[2],22.4 µM (active)
O=C(OCCN1CCCCC1)C(O)(c1ccccc1)c1ccccc1,"activity, negative = cell killing",[1]; [3],-11.1%
same,"activity, negative = cell killing",[1]; [4],-8.82%
same,"activity, negative = cell killing",[1]; [5],-26.9%
same,Potency,[2],inactive
O=C1CCCCC1CN1CCCCC1 (stereo not drawn),"activity, negative = cell killing",[1]; [3],-12.3%
same,"activity, negative = cell killing",[1]; [4],4.04%
same,"activity, negative = cell killing",[1]; [5],-15.7%
same,Potency,[2],inactive
ClC1=C(Cl)[C@]2(Cl)[C@@H]3[C@H]4C[C@H]([C@@H]5O[C@H]45)[C@@H]3[C@@]1(Cl)C2(Cl)Cl,"activity, negative = cell killing",[1]; [3],-22%
same,Potency,[1]; tumour line A,11.2 µM (active)
same,Potency,[2],inactive
Cc1cccc(C(C)c2cnc[nH]2)c1C (stereo not drawn),"activity, negative = cell killing",[1]; [3],-17.4%
same,"activity, negative = cell killing",[1]; [4],6.82%
same,"activity, negative = cell killing",[1]; [5],-27%
same,Potency,[2],inactive
CN1[C@@H]2CC[C@H]1CC(OC1c3ccccc3CCc3ccccc31)C2 (stereo partly drawn),"activity, negative = cell killing","[1]; at 21.2 µM (top of the series), tumour line B",-28.8%
same,Potency,[1]; tumour line A,5.62 µM (active)
same,Potency,[2],inactive
c1ccc(C2(N3CCCC3)CCCCC2)cc1,"activity, negative = cell killing",[1]; [5],-27.4%
same,Potency,[1]; tumour line A,11.2 µM (active)
same,Potency,[2],inactive
CC[N+](C)(CC)CCOC(=O)C(O)(c1ccccc1)c1ccccc1,"activity, negative = cell killing",[1]; [3],-10.1%
same,"activity, negative = cell killing",[1]; [4],-2.57%
same,"activity, negative = cell killing","[1]; at 46 µM (top of the series), tumour line A",-29.2%
same,Potency,[2],inactive
C[C@]12CC[C@H]3[C@@H](CCC4=C(O)C(=O)CC[C@@H]43)[C@@H]1CC[C@@H]2OC(=O)CCC1CCCC1,"activity, negative = cell killing",[1]; [3],-11.4%
same,"activity, negative = cell killing",[1]; [4],-14.1%
same,"activity, negative = cell killing",[1]; [5],-19.8%
same,Potency,[2],inactive
C/C(=C\c1csc(C)n1)[C@@H]1C[C@@H]2O[C@]2(C)CCC[C@H](C)[C@H](O)[C@@H](C)C(=O)C(C)(C)[C@@H](O)CC(=O)O1,"activity, negative = cell killing",[1]; [4],-19.9%
CN1CCCC(=C(c2cccs2)c2cccs2)C1,"activity, negative = cell killing",[1]; [4],-24.1%
C[C@H]1CC[C@@H]2[C@@H](C)[C@H]3[C@H](C[C@H]4[C@@H]5CC=C6CC(O[C@@H]7O[C@H](CO)[C@H](O)[C@H](O[C@@H]8O[C@H](CO)[C@@H](O)[C@H](O)[C@H]8O)[C@H]7O[C@H]7O[C@@H](C)[C@H](O)[C@@H](O)[C@H]7O)CC[C@]6(C)[C@H]5CC[C@]34C)N2C1 (stereo partly drawn),"activity, negative = cell killing",[1]; [5],-1.25%
same,Potency,[1]; tumour line B,22.4 µM (active)
C[N+]1(C)[C@@H]2CC[C@H]1CC(OC(=O)c1c[nH]c3ccccc13)C2 (stereo partly drawn),"activity, negative = cell killing",[1]; [5],-27.7%
OC(c1ccccc1)(c1ccccc1)C1CN2CCC1CC2 (stereo not drawn),Potency,[1]; tumour line A,12.6 µM (active)
